Measured values taken from PubChem BioAssay (Tox21).
Where “and” joins values, the source holds several entries; their conditions need not be identical. Identical values can stand only once. Records with an inconclusive call do not appear. Calls of active or inactive are those of the source. Unless noted, calls follow the shape of the dose curve; as a rule, active = well fitted curve in the direction sought with a large enough effect in the repeat runs; inconclusive = weak or mixed curves; inactive = no such curve, though single readings can be large; an effect the other way counts as inactive or inconclusive.

Experiments:
[1] = qHTS assay for small molecules that induce genotoxicity in human embryonic kidney cells expressing luciferase-tagged ATAD5 (AID 651632); also: nearly all actives have a fitted effect of over 15% in size
In short: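 Quantitative HTS in HEK293T expressing luciferase-tagged ATAD5, whose levels rise upon DNA damage. Exposure ran 16 hr at 37C and 5% CO2, with luminescence read 30 min after Amplite addition at room temperature.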

[2] = qHTS assay for small molecule agonists of the p53 signaling pathway - cell viability (AID 651633; calls by dose curve;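 also: p53RE-bla HCT reporter cells with a stable beta-lactamase p53 reporter; series mostly up to about 83 µM; nearly all actives have a fitted effect of over 30% in size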)
In short: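 p53RE-bla cells, seeded at 4,000 per well and rested 5 h at 37 C/5% CO2, received compounds in DMSO for 16 h at 37 C. CellTiter-Glo was then added, and luminescence was read after 30 min at room temperature to gauge cytotoxicity.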

[3] = qHTS assay for small molecules that induce genotoxicity in human embryonic kidney cells expressing luciferase-tagged ATAD5 - cell viability (AID 651634; calls by dose curve; also: nearly all actives have a fitted effect of over 25% in size)
In short: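 After 15.5 hr incubation with compound at 37C, 5% CO2, HEK293T ATAD5-luciferase cells received CellTiter-Fluor reagent; fluorescence intensity was quantified following 30 min at 37C.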

[4] = qHTS assay for small molecule disruptors of the mitochondrial membrane potential - cell viability (AID 720634; calls by dose curve;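 also: human HepG2 liver cancer cells; series mostly up to about 83 µM; nearly all actives have a fitted effect of over 20% in size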)
In short: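 ATP-based luminescent viability readout (CellTiter-Glo, 30 min, room temperature) in HepG2 cells multiplexed with the m-MPI membrane potential dye; compound exposure lasted 1 hr at 37 C.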

[5] = qHTS assay for small molecule disruptors of the mitochondrial membrane potential (AID 720635); also: potency is read from the fitted curve at half-maximal effect
In short: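 HepG2 cells (2,000/well) attached overnight at 37C, then took compound for 1 hr at 37C, 5% CO2. Mito-MPS dye was added for 30 min; fluorescence was read at 490/535 nm (monomers) and 540/590 nm (aggregates).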

[6] = qHTS assay to test for compound auto fluorescence at 590 nm (red) in HepG2 cells (AID 720674)
In short: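 Rose Bengal sodium served as the red fluorophore standard. HepG2 monolayers (overnight attachment, MEM with 10% FBS) were exposed to test compounds for 1 hr at 37 C and read at Ex 540/Em 590 nm.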

[7] = qHTS assay to test for compound auto fluorescence at 535 nm (green) in HepG2 cells (AID 720675)
[8] = qHTS assay to test for compound auto fluorescence at 460 nm (blue) in HEK293 cells (AID 720678)
In short: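 Blue-channel (Ex/Em 405/460 nm) intensity measured in HEK293 cultures after overnight compound exposure at 37C; signal expressed relative to triamterene. Cells plated 2,000 per well in 10% dialyzed FBS medium and allowed 4-5 hr to attach.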

[9] = qHTS assay to test for compound auto fluorescence at 590 nm (red) in HEK293 cells (AID 720679)
In short: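 Red-channel autofluorescence (Ex/Em 540/590 nm; Rose Bengal sodium reference) was measured after overnight 37C, 5% CO2 exposure of attached HEK293 cells, 2,000 per well in medium with 10% dialyzed FBS.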

[10] = qHTS assay to test for compound auto fluorescence at 535 nm (green) in HEK293 cells (AID 720680)
[11] = qHTS assay to test for compound auto fluorescence at 460 nm (blue) in HEK293 cell free culture (AID 720681)
In short: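 Test compounds were pinned into cell-free culture medium (DMEM with 10% FBS) and fluorescence was read directly at Ex/Em 405/460 nm. Signals were expressed as fluorescence equivalents of triamterene, with DMSO vehicle as control.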

[12] = qHTS assay to test for compound auto fluorescence at 535 nm (green) in HEK293 cell free culture (AID 720682)
In short: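 Using fluorescein as calibrant, autofluorescence was quantified at 485/535 nm in cell-free DMEM containing 10% FBS after pintool addition of compound or vehicle.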

[13] = qHTS assay to test for compound auto fluorescence at 590 nm (red) in HEK293 cell free culture (AID 720683)
In short: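 Tox21 10K library compounds were pinned into cell-free DMEM with 10% FBS and fluorescence was read at excitation 540 nm. Activity is expressed as Rose Bengal sodium equivalency.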

[14] = qHTS assay to test for compound auto fluorescence at 590 nm (red) in HepG2 cell free culture (AID 720684)
In short: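 Ex 540 / Em 590 nm read of compound in cell-free MEM (10% FBS). Rose Bengal sodium reference.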

[15] = qHTS assay to test for compound auto fluorescence at 460 nm (blue) in HepG2 cell free culture (AID 720685)
In short: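 Cell-free plates of MEM plus 10% FBS received 23 nL compound or DMSO vehicle; blue-channel (405/460 nm) intensity scored against triamterene as reference fluorophore.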

[16] = qHTS assay to test for compound auto fluorescence at 535 nm (green) in HepG2 cell free culture (AID 720686)
[17] = qHTS assay to test for compound auto fluorescence at 460 nm (blue) in HepG2 cells (AID 720687)
In short: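 Cells (2,000/well in MEM with 10% FBS) attached overnight at 37 C, then were exposed to compound or DMSO for 1 hr at 37 C, 5% CO2. Fluorescence read at Ex/Em 405/460 nm, expressed as triamterene-equivalent signal.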

[18] = qHTS assay for small molecule agonists of the p53 signaling pathway (AID 651631; calls by dose curve; also: nearly all actives have a fitted effect of over 15% in size)
In short: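 Stably transfected HCT-116 cells (beta-lactamase behind p53 response elements) get compounds after a 5 h settling period; 16 h later at 37 °C, FRET substrate is loaded and fluorescence read after 2 h.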

[19] = molecular target: Glucocorticoid receptor (Homo sapiens) (UniProt P04150); assay: qHTS assay to identify small molecule agonists of the glucocorticoid receptor (GR) signaling pathway (AID 720691; active = well fitted activation curve with a large enough effect in the signal ratio in the repeat runs, not every such curve was filed as active; the % refers to the signal ratio)
Glucocorticoid receptor (Homo sapiens), sequence (P04150 whole entry, looked up): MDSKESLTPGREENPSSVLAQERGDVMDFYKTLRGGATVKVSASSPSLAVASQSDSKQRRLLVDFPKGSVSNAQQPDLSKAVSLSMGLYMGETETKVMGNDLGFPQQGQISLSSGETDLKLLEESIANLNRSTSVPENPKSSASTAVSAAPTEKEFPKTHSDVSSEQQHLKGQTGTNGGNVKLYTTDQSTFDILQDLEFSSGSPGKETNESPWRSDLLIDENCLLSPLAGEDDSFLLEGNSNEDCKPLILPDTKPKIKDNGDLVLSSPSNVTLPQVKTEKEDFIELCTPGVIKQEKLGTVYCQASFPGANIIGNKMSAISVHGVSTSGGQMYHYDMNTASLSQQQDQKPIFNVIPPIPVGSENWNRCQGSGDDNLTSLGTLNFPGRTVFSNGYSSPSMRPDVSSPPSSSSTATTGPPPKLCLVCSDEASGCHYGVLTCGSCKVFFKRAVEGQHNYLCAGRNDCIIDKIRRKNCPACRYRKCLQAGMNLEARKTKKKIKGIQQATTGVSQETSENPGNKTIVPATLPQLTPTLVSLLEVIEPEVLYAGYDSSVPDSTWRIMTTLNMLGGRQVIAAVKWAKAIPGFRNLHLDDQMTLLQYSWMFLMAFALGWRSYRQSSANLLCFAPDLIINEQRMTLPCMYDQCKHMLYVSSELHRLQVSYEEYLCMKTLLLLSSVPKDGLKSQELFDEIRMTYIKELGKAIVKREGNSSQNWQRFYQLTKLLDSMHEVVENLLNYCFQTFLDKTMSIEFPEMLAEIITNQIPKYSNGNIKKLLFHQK
In short: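 Cells: GR-bla HeLa, endogenous GR with stably integrated GRE-beta-lactamase reporter. Treatment 18 h, 37 C, compounds delivered in DMSO. Detection via LiveBLAzer B/G FRET substrate, 2 h RT, fluorescence intensity.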

[20] = molecular target: Glucocorticoid receptor (Homo sapiens) (UniProt P04150); assay: qHTS assay to identify small molecule antagonists of the glucocorticoid receptor (GR) signaling pathway (AID 720692; active = well fitted inhibition curve with a large enough effect in the signal ratio in the repeat runs, not every such curve was filed as active; the % refers to the signal ratio)
In short: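 Quantitative HTS in antagonist format: HeLa cells expressing endogenous GR and a stably integrated GRE-bla reporter, stimulated with 5 nM dexamethasone (final) alongside test compounds for 18 h.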

Measured: Potency

CC(C)[C@@H]1CC[C@@H](C)C[C@H]1O
not listed: [18] | [19] | [20]
inactive: all other assays above

O=C1CN(/N=C/c2ccc([N+](=O)[O-])o2)C(=O)N1
active: [5] 21.1 µM and 21.6 µM and 21.7 µM
not listed: [3]
inactive: all other assays above

CCCCC1C(=O)N(c2ccccc2)N(c2ccccc2)C1=O
not listed: [4] | [5]
inactive: all other assays above

C/C=C/c1ccc(OC)cc1
not listed: [1] | [5] | [18] | [19] | [20]
inactive: all other assays above

Cc1cn([C@H]2C[C@H](N=[N+]=[N-])[C@@H](CO)O2)c(=O)[nH]c1=O
not listed: [1] | [3]
inactive: all other assays above

O=C(O)C(=O)O
not listed: [18]
inactive: all other assays above

O=C1NC(=O)c2ccccc21
not listed: [1] | [18] | [19] | [20]
inactive: all other assays above

O=C(C1CCCCC1)N1CC(=O)N2CCc3ccccc3C2C1 (centres undefined)
not listed: [1] | [2] | [18]
inactive: all other assays above

O=NO
not listed: [1] | [18] | [19] | [20]
inactive: all other assays above

O=C(O)CS
not listed: [18]
inactive: all other assays above

Cc1ccc(C)c(OCCCC(C)(C)C(=O)O)c1
not listed: [2] | [18] | [19] | [20]
inactive: all other assays above

CNC[C@H](O)c1cccc(O)c1
not listed: [1] | [19] | [20]
inactive: all other assays above

O=C(O)CCC(=O)O
not listed: [18] | [19] | [20]
inactive: all other assays above

CC(=O)OCC(COC(C)=O)OC(C)=O
not listed: [18]
inactive: all other assays above

CCC1(c2ccccc2)C(=O)NCNC1=O
not listed: [1] | [3]
inactive: all other assays above

O=C(O)c1cccnc1
not listed: [1] | [2] | [18] | [19] | [20]
inactive: all other assays above

CCCC(CCC)C(=O)O
not listed: [2] | [18]
inactive: all other assays above

O=C(c1ccccc1)c1ccccc1
not listed: [1] | [3] | [5]
inactive: all other assays above

NC(=O)c1ccccc1O
inactive: all assays above

O=C(c1ccccc1)C(O)c1ccccc1 (centres undefined)
not listed: [4] | [5] | [18]
inactive: all other assays above

C[C@]12C=CC(=O)C=C1CC[C@@H]1[C@@H]2[C@@H](O)C[C@@]2(C)[C@H]1CC[C@]2(O)C(=O)CO
not listed: [5] | [19] | [20]
inactive: all other assays above

OCCc1ccccc1
not listed: [1] | [19] | [20]
inactive: all other assays above

COc1c2occc2cc2ccc(=O)oc12
not listed: [1] | [3] | [5]
inactive: all other assays above
